Only some compounds are listed: those with a hit (about 6.9% of all), similar ones and a draw of the others.
Beta cell apopt = blocks beta cell apoptosis | AID 435005 | protection from apoptosis, % (concentration not given with the values) | actives 0.8% (n = 300,000) | INS-1E cytokine-induced death, ATP luminescence, 48 h; percent of positive-control rescue, neutral wells zero;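 active means Every replicate reaches about 75%, or at least half do and their mean reaches it too, limit read from the data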;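 further: 0% = cytokine-treated negative control wells and 100% = positive control rescue; higher means more ATP so stronger rescue from cytokine killing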
SKKanGAS inh = SKKanGAS growth inhibition | S. pyogenes SKKanGAS, kanamycin growth, BacTiter-Glo, 6 h | inhibition, % at 7.5 µM | actives 1.3% (n = 300,000);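 active means mean replicate score, as percent of positive control median, at least 50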;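 further: strain carries kanamycin resistance gene driven by streptokinase promoter and grows in 40 µg/ml kanamycin; loss of luminescence reflects streptokinase promoter inhibition or plain growth inhibition; 0% = median of DMSO wells and 100% = positive control at its reference dose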
Mdm2-MdmX inh = inhibitors of human Mdm2/MdmX interaction; O15151+Q00987; SaOS-2 split-luciferase Mdm2/MdmX complementation, luminescence; inhibition, % at 8 µM; actives 3% (n = 330,000); AID 485346;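 active means inhibition of at least 50% at 8 µM in the primary screen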
Target sequence (O15151 whole entry, looked up): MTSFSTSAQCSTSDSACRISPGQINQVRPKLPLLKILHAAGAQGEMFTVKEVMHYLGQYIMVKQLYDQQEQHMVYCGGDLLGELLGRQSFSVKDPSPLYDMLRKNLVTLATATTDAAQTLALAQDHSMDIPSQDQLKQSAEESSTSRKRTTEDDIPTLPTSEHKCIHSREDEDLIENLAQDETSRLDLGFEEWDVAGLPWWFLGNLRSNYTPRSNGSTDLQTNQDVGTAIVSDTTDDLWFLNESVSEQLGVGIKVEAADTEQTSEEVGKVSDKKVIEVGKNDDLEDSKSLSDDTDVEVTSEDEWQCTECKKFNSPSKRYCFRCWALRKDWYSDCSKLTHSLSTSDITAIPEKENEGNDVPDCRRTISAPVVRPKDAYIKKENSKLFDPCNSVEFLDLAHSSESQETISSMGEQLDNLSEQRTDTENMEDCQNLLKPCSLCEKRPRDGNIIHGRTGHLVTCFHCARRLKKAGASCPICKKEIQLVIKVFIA
Target sequence (Q00987 whole entry, looked up): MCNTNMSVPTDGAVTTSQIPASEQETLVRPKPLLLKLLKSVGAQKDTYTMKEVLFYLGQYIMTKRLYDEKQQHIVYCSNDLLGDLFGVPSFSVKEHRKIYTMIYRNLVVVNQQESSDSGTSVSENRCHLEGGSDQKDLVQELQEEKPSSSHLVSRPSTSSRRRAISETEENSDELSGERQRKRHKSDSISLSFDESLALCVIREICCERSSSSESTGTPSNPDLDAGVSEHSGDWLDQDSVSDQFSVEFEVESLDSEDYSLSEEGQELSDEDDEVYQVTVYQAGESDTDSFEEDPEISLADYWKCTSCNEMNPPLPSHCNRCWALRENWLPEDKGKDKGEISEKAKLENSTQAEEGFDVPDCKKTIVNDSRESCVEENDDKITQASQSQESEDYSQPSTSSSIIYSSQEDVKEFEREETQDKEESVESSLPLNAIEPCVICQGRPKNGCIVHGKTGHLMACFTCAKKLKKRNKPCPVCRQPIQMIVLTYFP
MPTP block = blocks calcium-induced mitochondrial swelling | isolated mouse mitochondria, Ca2+ swelling absorbance, 30 min | inhibition, % at 10 µM | actives 1.4% (n = 360,000);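 active means inhibition of 50% or more, scaled per plate between neutral and stimulator controls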;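 further: 0% = DMSO wells given calcium and 100% = 1 mM EGTA wells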
GRIN3A LBD mod = modulates the human NR3A ligand-binding domain; NR3A LBD differential scanning fluorimetry, Tm shift; 0% = protein alone, 100% = glycine-bound protein; Tm shift relative to glycine control, % at 25 µM; actives 2.5% (n = 340,000);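 active means melting temperature shift of at least 10% of the positive control shift, at one fixed dose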
CSC inhib = cancer stem cell inhibition; AID 2717; cancer stem cell-like cells viability, luminescence; actives 1.1% (n = 300,000); inhibition, % at 7.5 µM; in the data active means inhibition above about 75%; tested in HMLE shEcad cells
* hit, by the source's call; . = no result given.

SMILES	Beta cell apopt	SKKanGAS inh	Mdm2-MdmX inh	MPTP block	GRIN3A LBD mod	CSC inhib
CC1C(c2ccccc2)OCCN1C (configuration not stated)	.	.	.	0	11*	.
O=C(N/N=C/c1c(O)n(C2CCCCC2)c(=S)[nH]c1=O)c1ccccc1O	2	55*	18	18	22*	24
c1ccc2c(CN3CCCCCC3)c[nH]c2c1	100*	-9	23	0	4	-13
CC(C)Nc1ccc(Nc2ccccc2)cc1	113*	9	27	3	-8	4
Cc1ccc(OP(=O)(NCc2ccccc2)Oc2ccc(C)cc2)cc1	6	18	12	3	13*	7
Cn1cnc([N+](=O)[O-])c1Sc1ccc([N+](=O)[O-])cc1	-20	10	1	-4	6	7
CCN(CC)C(=O)c1ccc(NC(=O)Nc2ccccc2F)cc1	68	71*	-74	1	-1	81*
COc1cccc2c1C(=O)c1c(O)c3c(c(O)c1C2=O)CC(O)(C(C)=NO)CC3OC1CC(N)C(O)C(C)O1 (configuration not stated)	.	.	.	0	-16	.
CN(C)C(=O)Oc1ccc(OCc2nc3ccccc3[nH]2)cc1	58	22	-55	18	1	53
c1ccc(C2OCCN3CCCCC23)cc1 (configuration not stated)	0	.	-12	15	11*	.
CCCCCn1c(=O)c(C(=O)NCc2ccccc2Cl)c(O)c2ccccc21	101*	14	28	4	0	4
C=CCn1c(O)c(C(CC)=Nc2ccc(N(C)C)cc2)c(=O)[nH]c1=O	-4	57*	11	4	-2	-3
COc1cccc(OCc2cc(C(=O)N3C[C@H]4C[C@@H](C3)c3cccc(=O)n3C4)no2)c1	.	3	-151	0	-1	.
CCCCN1C(=O)/C(=C/C=C/c2ccco2)C(=O)NC1=S	.	5	.	-1	-2	.
CCCCn1c(=O)c(C(=O)Nc2ccccn2)c(O)c2ccccc21	29	53*	30	4	7	23
COc1ccc(CCN)cc1OC	-1	0	16	0	0	-8
CCOC(=O)Cc1csc(NC(=O)c2c(O)c3ccccc3n(CCC(C)C)c2=O)n1	-5	68*	10	19	-1	17
N=C(N)c1c(O)n(C2CCCCC2)c(=O)n(C2CCCCC2)c1=O	57	13	39	17	18*	102*
CSc1ccc(C(=O)C(C)(C)N2CCOCC2)cc1	-8	1	4	0	0	-16
CCCCCCOc1ccc(CN2CCN(C)CC2)cc1	109*	-9	40	0	-2	.
CCOc1ccc(NC(=O)c2ccc(NC(=O)COC(=O)Cc3ccccc3)cc2)cc1	10	-7	-59	0	17*	-7
CN1C2CCC1/C(=C/c1ccccn1)C(=O)/C2=C\c1ccccn1	100*	.	.	-1	1	38
CCCCn1c(=O)c(C(=O)NCCc2ccccc2)c(O)c2ccccc21	-3	54*	6	4	-2	45
CC(=O)N1N=C(c2c(O)n(C)c(=O)n(C)c2=O)CC1c1ccccc1 (configuration not stated)	10	51*	23	1	-1	34
COc1ccc(CC(C)NCCc2ccc(OC)c(OC)c2)cc1 (configuration not stated)	-7	-2	13	1	-1	-7
SMILES	Beta cell apopt	SKKanGAS inh	Mdm2-MdmX inh	MPTP block	GRIN3A LBD mod	CSC inhib
CC(=O)O[C@H]1CCC2C3CCC4=CC(=O)CCC4=C3C=C[C@@]21C (some centres not stated)	-10	9	19	0	0	-6
C/C(=N\N1CCN(C)CC1)c1c(O)n(Cc2ccccc2)c(=O)[nH]c1=O	.	-16	6	1	-1	-9
CCC(C)NC(=O)c1c(N)n(Cc2ccc3c(c2)OCO3)c2nc3ccccc3nc12 (configuration not stated)	-12	14	41	6	15*	0
COc1ccc2[nH]c(C)c(CCNCc3cc(OC)c(OC)c(OC)c3)c2c1	4	3	-13	-3	0	-9
CCCCCCn1c(=O)c(C(=O)Nc2c(C)n(C)n(-c3ccccc3)c2=O)c(O)c2ccccc21	3	89*	16	3	0	41
C[C@H]1O[C@@H](OC2CC[C@]3(C=O)[C@H]4CC[C@]5(C)[C@@H](C6=CC(=O)OC6)CC[C@]5(O)[C@@H]4CC[C@]3(O)C2)CC2OC(C)(C)OC21 (some centres not stated)	-2	0	.	0	0	101*
CCCCn1c(=O)c(C(=O)Nc2ccc(C)cn2)c(O)c2ccccc21	3	6	19	4	0	-24
C[C@]12CCC3C(CC[C@H]4C[C@H](O)CC[C@]34C)C1[C@@H](O)C[C@@H]2O (some centres not stated)	0	.	-2	-1	0	-11
CC(C)c1ccc(N2C(=O)NC(=O)/C(=C/C=C/c3ccco3)C2=O)cc1	65	5	.	0	-4	98*
COc1ccc(OC)c(N=Cc2c(O)n(Cc3ccccc3)c(=S)[nH]c2=O)c1	-3	51*	3	-3	1	-2
CCc1ccc(N2C(=O)NC(=O)/C(=C\C=C\c3ccco3)C2=O)cc1	9	19	50	2	-1	116*
CCN(CC)S(=O)(=O)c1ccc(C(=O)NC2CN3CCC2CC3)cc1 (configuration not stated)	.	1	7	0	-1	.
COc1ccc(-c2cc(=NCC(=O)O)c3ccccc3o2)cc1	7	-7	-32	0	13*	-2
Oc1ccc(Cl)c(Cl)c1	-9	.	16	2	-1	2
COc1ccc(CCNC2CCCCC2)cc1	-2	6	14	-4	2	-5
CC12CC[C@H]3[C@@H](CCC4(O)C[C@H](O)CCC34/C=N/NC(=O)c3ccccc3Cl)C1(O)CCC2C1=CC(=O)OC1 (some centres not stated)	-3	5	-3	0	-2	-4
NC1C2CN3CCN(C2)CC1(c1ccccc1)C3 (configuration not stated)	-11	-3	8	1	0	2
C[N+](C)(C)CC(=O)O	-5	.	-16	-3	13*	-4
Cn1cccc1CN1CCN(C(=O)COc2ccccc2)CC1	-1	2	2	14	0	.
COC(=O)C1=C(c2ccc(F)cc2F)C[C@@H]2CC[C@H]1N2C(=O)NCCOc1ccccc1	13	.	7	-1	2	2
Cc1cc(C)cc(N2C(=O)NC(=O)/C(=C\C=C\c3ccco3)C2=O)c1	14	5	.	-5	12*	17
COc1ccc(CN2Cc3cc(-c4cccc(F)c4)ccc3-n3nncc3C2)cc1	.	.	.	-2	.	.
c1ccc2c(c1)[nH]c1cnccc12	-4	-1	16	0	14*	-12
COC(=O)C1=C(c2ccccc2OCc2ccccc2)C[C@@H]2CC[C@H]1N2C(=O)NCCN1CCOCC1	-7	.	-22	-2	-3	2

Source: PubChem BioAssay
